The results in this text go back to the supplement of paper PMC7366291.

Conditions in all cases: 25 µM; exposure: 24-48 hpf
The test system of assay [1] is Danio rerio Tg(wt1b:EGFP) embryo, pronephros. Briefly: glomerular separation, fold change vs DMSO control; higher = glomeruli further apart (abnormal). The essentials: (§1)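 In HEPES-buffered E3 with 0.003% PTU and 0.5% DMSO, dechorionated Tg(wt1b:EGFP) zebrafish embryos were exposed to 25 μM compound from 24 to 48 hpf at 28.5°C. Pronephroi were then imaged dorsally at 470 nm in 10 z-slices, in 96-well plates filled with agarose. On maximum projections, a Fiji macro turned 16 manually placed reference points into distances and angles, and values more than 2 SD from the feature mean were excluded. Features are fold changes relative to the mean of DMSO-treated embryos from the same day.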

Assay [2] shares this test system. Briefly: glomerular width (mean of left and right), fold change vs DMSO control; higher = wider glomerulus. The essentials: as §1
Assay [3] has the same test system. Briefly: fraction of imaged embryos annotated as normal kidney; higher = less nephrotoxic; extreme values may be limits of the assay. The essentials: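 Dechorionated Tg(wt1b:EGFP) zebrafish embryos were incubated with 25 μM compound in 0.5% DMSO, 5 mM HEPES-buffered E3 and 0.003% PTU from 24 to 48 hpf at 28.5°C. Pronephroi were then imaged by widefield fluorescence, and the fraction of embryos per treatment assigned by hand to the normal-kidney category is given.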

For assay [4] the test system is unchanged. Briefly: pronephric angle neck segment to proximal convoluted tubule (mean of left and right), fold change vs DMSO control; higher = larger pronephric angle. The essentials:
as §1

Where a name gives a salt, the structure may show the parent alone. ± gives the standard deviation or the standard deviation of the averaged measurements.

With `CC(=O)c1ccc(S(=O)(=O)NC(=O)NC2CCCCC2)cc1` [Acetohexamide], the glomerular separation in assay [1] amounted to 0.839 ± 0.25. In addition, in assay [2], the glomerular width was found to be 1.05 ± 0.023. Also, in assay [3], the “fraction of imaged embryos annotated as normal kidney” value (from here on “fraction of imaged embryos annotated”) turned out to be 0.833. Further, in assay [4], the “pronephric angle neck segment” value was 0.9767 ± 0.0092.

On to `O=C1[C@H](CC[C@H](O)c2ccc(F)cc2)[C@@H](c2ccc(O)cc2)N1c1ccc(F)cc1` [Ezetimibe], for which the glomerular separation in assay [1] was 1.28 ± 0.36. Also, the glomerular width in assay [2] was determined as 1.01 ± 0.015. In addition, the “fraction of imaged embryos annotated” value in assay [3] is 0.75. Moreover, the “pronephric angle neck segment” value in assay [4] turned out to be 0.992 ± 0.059.

Regarding `CC(=O)S[C@@H]1CC2=CC(=O)CC[C@]2(C)[C@H]2CC[C@@]3(C)[C@@H](CC[C@@]34CCC(=O)O4)[C@H]12` [Spironolactone], in assay [1], the glomerular separation stood at 0.838 ± 0.13. Further, in assay [2], the glomerular width is 0.912 ± 0.011. Moreover, in assay [3], the “fraction of imaged embryos annotated” value was 1. Besides, the “pronephric angle neck segment” value in assay [4] was 0.986 ± 0.036.

Consider `Nc1nc(=O)c2c([nH]1)NC[C@@H](CNc1ccc(C(=O)N[C@@H](CCC(=O)O)C(=O)O)cc1)N2C=O` [Folinic acid calcium salt], for which the glomerular separation in assay [1] was 0.989 ± 0.3. Besides, the glomerular width in assay [2] amounted to 1.01 ± 0.016. For the same molecule, in assay [3], the “fraction of imaged embryos annotated” value is 0.583. The “pronephric angle neck segment” value in assay [4] was 0.979 ± 0.042.

In the case of `CCC(NC(C)C)C(O)c1ccc(O)c(O)c1` (stereo not drawn) [Isoetharine mesylate salt], the glomerular separation in assay [1] came out at 1.01 ± 0.56. Also, the glomerular width in assay [2] worked out at 1.074 ± 0.0074. Also, the “fraction of imaged embryos annotated” value in assay [3] was found to be 0.75. In addition, the “pronephric angle neck segment” value in assay [4] amounted to 1.01 ± 0.032.

In assay [1], `CC(C(=O)O)c1ccc(-c2ccccc2)c(F)c1` (stereo not drawn) [Flurbiprofen] registered a glomerular separation of 5.61 ± 1.3. The glomerular width in assay [2] came out at 0.48 ± 0.02. Besides, the “fraction of imaged embryos annotated” value in assay [3] turned out to be 0. Besides, in assay [4], the “pronephric angle neck segment” value amounted to 1.96 ± 0.059.

In turn, `Clc1ccc(Nc2nnc(Cc3ccncc3)c3ccccc23)cc1` [Vatalanib] returned a glomerular separation in assay [1] of 1.37 ± 0.99. In addition, the glomerular width in assay [2] turned out to be 0.886 ± 0.039. In addition, the “fraction of imaged embryos annotated” value in assay [3] came out at 0.833. For the same molecule, the “pronephric angle neck segment” value in assay [4] is 1.02 ± 0.046.

In the case of `Clc1ccc2c(c1)C(N1CCNCC1)=Nc1ccccc1O2` [Amoxapine], in assay [1], the glomerular separation turned out to be 1.04 ± 0.33. Besides, in assay [2], the glomerular width is 0.9699 ± 0.0014. Moreover, in assay [3], the “fraction of imaged embryos annotated” value came out at 0.75. Besides, in assay [4], the “pronephric angle neck segment” value came to 1.02 ± 0.039.

The molecule `N[C@H]1CONC1=O` [(S)-(-)-Cycloserine] had a glomerular separation in assay [1] of 0.898 ± 0.5. Moreover, the glomerular width in assay [2] amounted to 0.892 ± 0.011. Also, the “fraction of imaged embryos annotated” value in assay [3] turned out to be 0.5. Moreover, the “pronephric angle neck segment” value in assay [4] worked out at 1.025 ± 0.0084.

Take `CC1=C(CC(=O)O)c2cc(F)ccc2/C1=C\c1ccc([S+](C)[O-])cc1` (stereo not drawn) [Sulindac]: the glomerular separation in assay [1] stood at 0.735 ± 0.15. For the same molecule, the glomerular width in assay [2] was found to be 0.8774 ± 0.0075. Besides, the “fraction of imaged embryos annotated” value in assay [3] is 0.667. For the same molecule, the “pronephric angle neck segment” value in assay [4] stood at 1.0374 ± 0.00064.

As for `CNCCc1ccccn1` [Betahistine mesylate], in assay [1], the glomerular separation turned out to be 0.815 ± 0.39. The molecule further yielded a glomerular width in assay [2] of 1.06 ± 0.034. In assay [3], the “fraction of imaged embryos annotated” value turned out to be 0.833. In addition, in assay [4], the “pronephric angle neck segment” value was 0.9697 ± 0.0079.

The molecule `COC(=O)C1=C(C)NC(C)=C(C(=O)OCCN(C)Cc2ccccc2)C1c1cccc([N+](=O)[O-])c1` (stereo not drawn) [Nicardipine hydrochloride] yielded a glomerular separation in assay [1] of 1.13 ± 0.73. The molecule also registered a glomerular width in assay [2] of 1 ± 0.027. For the same molecule, the “fraction of imaged embryos annotated” value in assay [3] is 0.909. Further, the “pronephric angle neck segment” value in assay [4] is 1.01 ± 0.036.

As for `COc1nc(N)nc2c1ncn2[C@@H]1O[C@H](CO)[C@@H](O)[C@@H]1O` [Nelarabine], in assay [1], the glomerular separation was 0.929 ± 0.39. The molecule also displayed a glomerular width in assay [2] of 0.992 ± 0.058. Besides, the “fraction of imaged embryos annotated” value in assay [3] was found to be 0.727. In assay [4], the “pronephric angle neck segment” value turned out to be 0.984 ± 0.073.

`CN1CCN(CCCN2c3ccccc3Sc3ccc(S(=O)(=O)N(C)C)cc32)CC1` [Thioproperazine dimesylate]: the glomerular separation in assay [1] was 0.945 ± 0.3. In addition, in assay [2], the glomerular width came to 0.988 ± 0.028. Further, in assay [3], the “fraction of imaged embryos annotated” value was found to be 0.917. Besides, the “pronephric angle neck segment” value in assay [4] turned out to be 0.945 ± 0.046.

Turning to `CC(C)(C)NCC(O)COc1cccc2c1CCC(=O)N2` (stereo not drawn) [Carteolol hydrochloride], in assay [1], the glomerular separation came to 1.21 ± 0.32. The glomerular width in assay [2] was determined as 0.909 ± 0.034. Moreover, the “fraction of imaged embryos annotated” value in assay [3] worked out at 0.917. Also, the “pronephric angle neck segment” value in assay [4] was found to be 1.01 ± 0.027.

The molecule `CN(C/C=C/c1ccccc1)Cc1cccc2ccccc12` [Naftifine hydrochloride] returned a glomerular separation in assay [1] of 1.03 ± 0.34. In assay [2], this molecule yielded a glomerular width of 0.96 ± 0.044. Also, the “fraction of imaged embryos annotated” value in assay [3] turned out to be 0.9. For the same molecule, the “pronephric angle neck segment” value in assay [4] is 0.982 ± 0.078.

In assay [1], `CCC(=O)OCC(=O)[C@@]1(OC(=O)CC)[C@@H](C)C[C@H]2[C@@H]3CCC4=CC(=O)C=C[C@]4(C)[C@@]3(Cl)[C@@H](O)C[C@@]21C` [Beclomethasone dipropionate] displayed a glomerular separation of 1.04 ± 0.69. The same molecule showed a glomerular width in assay [2] of 1.16 ± 0.021. The “fraction of imaged embryos annotated” value in assay [3] worked out at 0.417. For the same molecule, the “pronephric angle neck segment” value in assay [4] worked out at 1.16 ± 0.091.
